Laboratory results published in PubChem BioAssay.
Activity calls are given as the source filed them.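 How the source made its calls: active means normalized viability below 100% at a tested concentration; inactive means the rest.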

Assay: ovarian cancer cell viability with rucaparib, profiling panel, oncology-focused library, rucaparib conditional (AID 1508598)
Details: patient-derived ovarian cancer cells, CellTiter-Glo viability, 144 h; at 0.313 µM; OCI-P5x cells; with rucaparib 20 µM; stronger effect = lower value; 100% = cells with rucaparib alone

SMILES	viability
CNC(=O)c1cc(COc2nnc(Nc3ccc(Cl)cc3)c3ccoc23)ccn1	103% (inactive)
Nc1ccn([C@@H]2O[C@H](CO)[C@@H](O)C2(F)F)c(=O)n1	58.9% (active)
O=C(CCCCCCC(=O)Nc1ccc([C@H]2O[C@@H](CSc3nc(-c4ccccc4)c(-c4ccccc4)o3)C[C@@H](c3ccc(CO)cc3)O2)cc1)NO	104% (inactive)
CNC(=O)c1cc(Oc2ccc(NC(=O)Nc3ccc(Cl)c(C(F)(F)F)c3)c(F)c2)ccn1	115% (inactive)
CS(=O)(=O)N1CCc2c(-c3cnc(N)nc3)nc(N3CCOCC3)nc21	109% (inactive)

Same assay, conditions: patient-derived ovarian cancer cells, CellTiter-Glo viability, 144 h; at 0.313 µM; OCI-P5x cells; without rucaparib; stronger effect = lower value

SMILES	viability
CNC(=O)c1cc(COc2nnc(Nc3ccc(Cl)cc3)c3ccoc23)ccn1	111% (inactive)
Nc1ccn([C@@H]2O[C@H](CO)[C@@H](O)C2(F)F)c(=O)n1	22.7% (active)
O=C(CCCCCCC(=O)Nc1ccc([C@H]2O[C@@H](CSc3nc(-c4ccccc4)c(-c4ccccc4)o3)C[C@@H](c3ccc(CO)cc3)O2)cc1)NO	109% (inactive)
CNC(=O)c1cc(Oc2ccc(NC(=O)Nc3ccc(Cl)c(C(F)(F)F)c3)c(F)c2)ccn1	117% (inactive)
CS(=O)(=O)N1CCc2c(-c3cnc(N)nc3)nc(N3CCOCC3)nc21	107% (inactive)

Same assay, conditions: patient-derived ovarian cancer cells, CellTiter-Glo viability, 144 h; at 1.25 µM; OCI-C5x cells; with rucaparib 10 µM; stronger effect = lower value; 100% = cells with rucaparib alone

SMILES	viability
CNC(=O)c1cc(COc2nnc(Nc3ccc(Cl)cc3)c3ccoc23)ccn1	106% (inactive)
Nc1ccn([C@@H]2O[C@H](CO)[C@@H](O)C2(F)F)c(=O)n1	33.1% (active)
O=C(CCCCCCC(=O)Nc1ccc([C@H]2O[C@@H](CSc3nc(-c4ccccc4)c(-c4ccccc4)o3)C[C@@H](c3ccc(CO)cc3)O2)cc1)NO	110% (inactive)
CNC(=O)c1cc(Oc2ccc(NC(=O)Nc3ccc(Cl)c(C(F)(F)F)c3)c(F)c2)ccn1	107% (inactive)
CS(=O)(=O)N1CCc2c(-c3cnc(N)nc3)nc(N3CCOCC3)nc21	75.9% (active)

Same assay, conditions: patient-derived ovarian cancer cells, CellTiter-Glo viability, 144 h; at 1.25 µM; OCI-C5x cells; without rucaparib; stronger effect = lower value

SMILES	viability
CNC(=O)c1cc(COc2nnc(Nc3ccc(Cl)cc3)c3ccoc23)ccn1	114% (inactive)
Nc1ccn([C@@H]2O[C@H](CO)[C@@H](O)C2(F)F)c(=O)n1	30.2% (active)
O=C(CCCCCCC(=O)Nc1ccc([C@H]2O[C@@H](CSc3nc(-c4ccccc4)c(-c4ccccc4)o3)C[C@@H](c3ccc(CO)cc3)O2)cc1)NO	139% (inactive)
CNC(=O)c1cc(Oc2ccc(NC(=O)Nc3ccc(Cl)c(C(F)(F)F)c3)c(F)c2)ccn1	104% (inactive)
CS(=O)(=O)N1CCc2c(-c3cnc(N)nc3)nc(N3CCOCC3)nc21	118% (inactive)

Same assay, conditions: patient-derived ovarian cancer cells, CellTiter-Glo viability, 144 h; at 1.25 µM; OCI-P5x cells; with rucaparib 20 µM; stronger effect = lower value; 100% = cells with rucaparib alone

SMILES	viability
CNC(=O)c1cc(COc2nnc(Nc3ccc(Cl)cc3)c3ccoc23)ccn1	98.5% (active)
Nc1ccn([C@@H]2O[C@H](CO)[C@@H](O)C2(F)F)c(=O)n1	53.9% (active)
O=C(CCCCCCC(=O)Nc1ccc([C@H]2O[C@@H](CSc3nc(-c4ccccc4)c(-c4ccccc4)o3)C[C@@H](c3ccc(CO)cc3)O2)cc1)NO	106% (inactive)
CNC(=O)c1cc(Oc2ccc(NC(=O)Nc3ccc(Cl)c(C(F)(F)F)c3)c(F)c2)ccn1	103% (inactive)
CS(=O)(=O)N1CCc2c(-c3cnc(N)nc3)nc(N3CCOCC3)nc21	66.8% (active)

Same assay, conditions: patient-derived ovarian cancer cells, CellTiter-Glo viability, 144 h; at 1.25 µM; OCI-P5x cells; without rucaparib; stronger effect = lower value

SMILES	viability
CNC(=O)c1cc(COc2nnc(Nc3ccc(Cl)cc3)c3ccoc23)ccn1	108% (inactive)
Nc1ccn([C@@H]2O[C@H](CO)[C@@H](O)C2(F)F)c(=O)n1	25.7% (active)
O=C(CCCCCCC(=O)Nc1ccc([C@H]2O[C@@H](CSc3nc(-c4ccccc4)c(-c4ccccc4)o3)C[C@@H](c3ccc(CO)cc3)O2)cc1)NO	116% (inactive)
CNC(=O)c1cc(Oc2ccc(NC(=O)Nc3ccc(Cl)c(C(F)(F)F)c3)c(F)c2)ccn1	117% (inactive)
CS(=O)(=O)N1CCc2c(-c3cnc(N)nc3)nc(N3CCOCC3)nc21	97% (active)

Same assay, conditions: patient-derived ovarian cancer cells, CellTiter-Glo viability, 144 h; at 5 µM; OCI-C5x cells; with rucaparib 10 µM; stronger effect = lower value; 100% = cells with rucaparib alone

SMILES	viability
CNC(=O)c1cc(COc2nnc(Nc3ccc(Cl)cc3)c3ccoc23)ccn1	114% (inactive)
Nc1ccn([C@@H]2O[C@H](CO)[C@@H](O)C2(F)F)c(=O)n1	14.3% (active)
O=C(CCCCCCC(=O)Nc1ccc([C@H]2O[C@@H](CSc3nc(-c4ccccc4)c(-c4ccccc4)o3)C[C@@H](c3ccc(CO)cc3)O2)cc1)NO	128% (inactive)
CNC(=O)c1cc(Oc2ccc(NC(=O)Nc3ccc(Cl)c(C(F)(F)F)c3)c(F)c2)ccn1	125% (inactive)
CS(=O)(=O)N1CCc2c(-c3cnc(N)nc3)nc(N3CCOCC3)nc21	39.2% (active)

Same assay, conditions: patient-derived ovarian cancer cells, CellTiter-Glo viability, 144 h; at 5 µM; OCI-C5x cells; without rucaparib; stronger effect = lower value

SMILES	viability
CNC(=O)c1cc(COc2nnc(Nc3ccc(Cl)cc3)c3ccoc23)ccn1	128% (inactive)
Nc1ccn([C@@H]2O[C@H](CO)[C@@H](O)C2(F)F)c(=O)n1	14.2% (active)
O=C(CCCCCCC(=O)Nc1ccc([C@H]2O[C@@H](CSc3nc(-c4ccccc4)c(-c4ccccc4)o3)C[C@@H](c3ccc(CO)cc3)O2)cc1)NO	158% (inactive)
CNC(=O)c1cc(Oc2ccc(NC(=O)Nc3ccc(Cl)c(C(F)(F)F)c3)c(F)c2)ccn1	105% (inactive)
CS(=O)(=O)N1CCc2c(-c3cnc(N)nc3)nc(N3CCOCC3)nc21	56% (active)
